AmpC inh no detg: blocks E. coli AmpC beta-lactamase in detergent-free assay; P00811; AmpC nitrocefin hydrolysis, absorbance 480 nm, 0.0001% Triton; Potency, µM (highest dose often 57.1 µM), actives largely listed as inhibitors; 330,000 compounds, 0.52% hits; AID 485341; note: nearly all actives have a fitted effect of over 20% in size
Target sequence (P00811 whole entry, looked up): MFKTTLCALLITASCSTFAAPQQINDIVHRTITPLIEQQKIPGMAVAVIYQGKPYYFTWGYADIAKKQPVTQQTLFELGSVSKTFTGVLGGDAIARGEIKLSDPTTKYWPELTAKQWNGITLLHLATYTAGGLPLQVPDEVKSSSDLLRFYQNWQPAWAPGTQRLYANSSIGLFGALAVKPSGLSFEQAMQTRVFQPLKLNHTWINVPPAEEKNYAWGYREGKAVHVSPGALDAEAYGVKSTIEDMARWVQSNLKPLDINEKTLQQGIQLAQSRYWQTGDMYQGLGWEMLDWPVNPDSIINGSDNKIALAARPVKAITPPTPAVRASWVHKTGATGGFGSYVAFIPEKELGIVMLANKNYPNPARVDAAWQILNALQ
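AmpC (5.3 nM in the dispensed reagent) in 20 mM phosphate pH 7.0 with 0.01% (detergent screen) or 0.0001% Triton X-100 was preincubated with compounds for 15 min at room temperature. Nitrocefin was then added from an 800 uM solution, and hydrolysis was followed at 480 nm.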
VACV Venus inh: inhibitors of vaccinia virus (Venus reporter); Vaccinia virus Venus reporter expression, fluorescence; Potency, µM (series often up to 36.5 µM), hits mostly inhibitors; 330,000 compounds, 0.46% hits; AID 720580; calls by dose curve; tested in A549 cells; note: nearly all actives have a fitted effect of over 30% in size
VACV mCherry inh: inhibitors of vaccinia virus infection (mCherry reporter signal). Vaccinia virus mCherry reporter infection, fluorescence. 310,000 compounds, 0.63% hits. Potency, µM (top dose mostly 36.5 µM), hits mostly inhibitors. AID 720579; calls by dose curve; tested in A549 cells; note: nearly all actives have a fitted effect of over 35% in size
AmpC detergent: inhibitors of E. coli AmpC beta-lactamase with detergent; 370,000 compounds, 0.041% hits; Potency, µM (top dose mostly 114 µM), most hits filed as inhibitors; AmpC hydrolysis of nitrocefin, absorbance 480 nm, 0.01% Triton; P00811; note: nearly all actives have a fitted effect of over 25% in size
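20 mM phosphate pH 7.0 + 0.01% (detergent screen) or 0.0001% Triton X-100; 5.3 nM AmpC reagent; cpd preinc 15 min RT; nitrocefin (800 uM stock) to start; A480 q20 s × 4 min; Activity was normalised to no-enzyme and no-compound control wells.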
Numbers stand for hits; - = inactive; ? = inconclusive; . = no result shown; [ ] = another dose, or the depositor's remark. Rows were chosen to be rich in hits. Some 1.1% of all compounds tested hit in one or more screens of this group. Unless noted, calls come from the whole dose curve; as a rule, active = well fitted curve in the direction sought with a large enough effect; inconclusive = small, poorly fitted or top-dose-only effect, or another doubt; inactive = no such curve, though single readings can be large; an effect the other way counts as inactive or inconclusive.

SMILES	AmpC inh no detg	VACV Venus inh	VACV mCherry inh	AmpC detergent
O=C(Nn1c(C2CCCCC2)nc2ccccc2c1=O)c1ccc([N+](=O)[O-])cc1Cl	14.1µM	-	-	-
Brc1ccc2c(c1)C(OC1CN3CCC1CC3)c1ccccc1CS2 (stereo unspecified)	-	11.2µM	?	-
CC(C)=CCC/C(C)=C/CNC(=O)C[C@H]1C[C@H](C(=O)N2CCCCC2)[C@@]2(C)c3[nH]c4cc(-c5ccco5)ccc4c3CCN2C1=O	-	?	?	.
COC(=O)c1cc(C)nc2c1C(=O)C(=O)C=C2N1CCOCC1	-	4.47µM	?	-
C=CCn1c(SCC(=O)c2ccc(CNC(C)=O)o2)nc2ccccc2c1=O	-	1.3µM	.	-
CC(C)c1ccc(N=c2c([N+](=O)[O-])nn(-c3ccc4c(c3)OCCO4)n2O)cc1	?	-	?	?
O=C(NCC1(N2CCOCC2)CCCC1)c1cnn(-c2nccc(-c3ccco3)n2)c1C1CC1	.	-	-	.
Cc1ncc2c(c1CNC(=O)c1ccc3c(c1)OCO3)CCN(C(=O)c1csc3c1CCCC3)C2	.	-	-	.
O=C(CCc1c[nH]c2ccccc12)N=Nc1c(O)[nH]c2ccccc12	32µM	-	-	-
CC(=O)Nc1ccc(S(=O)(=O)NC2CCCCCC2)cc1	-	-	-	-
COC(=O)C1CCN(Cc2ccc3c(c2)CN(C(=O)c2sc(C)nc2C)CCO3)CC1	.	-	-	.
CCCCNc1c(-c2ccc(-c3ccc(OC)cc3)c(OC)c2)nc2ccccn12	-	?	32µM	.
O=C(C[N+]1(CCO)CCOCC1)c1cccc2ccccc12	.	-	-	.
O=C(O)CC(CNS(=O)(=O)c1ccccc1)c1ccccc1 (stereo unspecified)	2.5µM	-	-	?
COC(=O)COc1ccc(S(=O)(=O)NCCC2=CCCCC2)cc1	0.14µM	-	-	-
Cc1ccc(S(=O)(=O)CCSc2nc(C)cc(C(F)(F)F)c2C#N)cc1	-	2.2µM	.	-
O=C(NCCOc1ccccc1)c1ccccc1Cl	-	-	-	-
O=C(Cn1c(=O)oc2cc(S(=O)(=O)N3CCCC3)ccc21)NC1CCCc2ccccc21 (stereo unspecified)	10µM	-	-	?
Cc1ccc(Nc2nc3nonc3nc2Nc2cccc(C(F)(F)F)c2)cc1Cl	.	3.5µM	3.5µM	-
CCC1(C2CCN(Cc3cc4ccccc4o3)CC2)NC(=O)N(CC2COc3ccccc3O2)C1=O (stereo unspecified)	.	-	?	.
CC(=O)NCCCNC(=S)NCCCN(Cc1ccc(Cl)cc1)c1ccc(Br)cn1	.	11µM	?	.
NC(=O)c1c(NC(=O)COC(=O)c2ccc(O)c(Cl)c2)sc2c1CCCC2	16µM	-	-	.
C/C=C(/C)C(=O)OC1CC(C)(C)C[C@H]2C3=CC[C@@H]4[C@@]5(C)CCC(O[C@@H]6O[C@@H](C(=O)O)[C@@H](O)C(O[C@@H]7OC[C@H](O)[C@@H](O)[C@@H]7O[C@@H]7OC(CO)C(O)[C@@H](O)[C@@H]7O)C6O[C@@H]6OC(CO)C(O)C(O)C6O)[C@@](C)(CO)[C@@H]5CC[C@]4(C)[C@]3(C)CC(O)[C@@]12CO (stereo partly specified)	-	13µM	?	.
CCN1C(=O)N/C(=C/c2ccc(C)o2)C1=O	-	.	.	-
CCOC(=O)CS(=O)(=O)c1nc(-c2ccc(F)cc2)cc(C(F)(F)F)n1	-	10µM	.	-
SMILES	AmpC inh no detg	VACV Venus inh	VACV mCherry inh	AmpC detergent
CCCOc1ccc(C(=O)NNC(=S)NC(=O)c2cc(-c3ccccc3)nc3ccccc23)cc1	4.47µM	-	-	-
O=C(C[C@H]1C[C@H](C(=O)N2CCCCC2)[C@@]2(CCc3ccccc3)c3[nH]c4ccc(Cl)cc4c3CCN2C1=O)NCCc1ccccn1	-	13µM	?	.
O=S(=O)(N=C1C=CC(=NS(=O)(=O)c2ccccc2)c2ccccc21)c1ccccc1	.	-	-	.
COc1ccc(/C(=N/Nc2ncnc3ccccc23)C(=O)O)cc1	-	-	10µM	-
COc1ccc(N/N=C(\C#N)C(N)=O)cc1	-	-	-	-
Cc1[nH]nc2ccc(-c3cncc(OC[C@@H](N)Cc4c[nH]c5ccccc45)c3)cc12	.	0.891µM	?	.
CCCCCCCCCCCCCCCC[N+](C)(C)CCN(Cc1ccc(OC)cc1)c1ncccn1	-	13µM	?	?
COC(c1ccc2c(c1)CN(C(=O)Cn1nc(C)c3ccccc3c1=O)CCO2)C1CCCCC1 (stereo unspecified)	.	-	-	.
Cc1nc2cc(NC(=O)[C@@H]3C[C@@H](Sc4ccccn4)CN3Cc3ccccc3)ccc2s1	.	-	-	.
CC(C)n1cnc2c(Nc3cccc(F)c3)nc(NCCO)nc21	-	?	?	-
COc1ccccc1C1CN(CCNC(=O)c2ccc3c(c2)OCCO3)Cc2ccccc2O1 (stereo unspecified)	.	-	-	.
Cc1ccccc1Oc1cc(-n2ncc(Cl)c(Cl)c2=O)ncn1	-	10µM	?	-
COc1ccc2c(c1)OC(C)CN(CCNC(=O)C1CCOC1)C2 (stereo unspecified)	.	-	-	.
CCc1cc(C(=O)OC)c(NC(=O)CN2CCN(C(=O)c3ccco3)CC2)s1	-	-	-	-
Fc1cccc(Cl)c1-c1nnc2ccc(N3CCOCC3)nn12	-	.	.	-
COc1cc(C(C)=O)ccc1OCC(O)CNCC1(N2CCCCC2)CCCCC1 (stereo unspecified)	-	.	.	?
COc1ccccc1CNC(=O)c1ccc2nc3[nH]c4ccccc4c3nc2c1	-	10µM	8.9µM	-
CC(C)(C)c1ccc(C(O)CCCN2CCC(C(O)(c3ccccc3)c3ccccc3)CC2)cc1 (stereo unspecified)	-	11µM	13µM	-
O=C(CCS(=O)(=O)c1ccc(Cl)cc1)Nc1ccccc1Br	-	?	?	-
Cc1c(C(=O)NCCc2cccnc2)cnn1-c1ncc2c(n1)-c1ccccc1CC2	.	-	?	.
C[C@]12CC[C@@H]3c4ccc(O)cc4CC[C@H]3[C@@H]1CCC2=O	-	-	-	-
CCCN1CCN(CCCNC(=O)c2cc3c(=O)n(C)c4ccccc4c3n2C)CC1	-	.	.	?
COc1ccccc1CN1CCC2(CC1)c1ccccc1[C@@H](NC(=O)c1ccco1)[C@@H]2OC	.	-	-	.
COc1ccc(S(=O)(=O)N(C)CC(=O)Nc2ccc3c(c2)OCO3)cc1	-	-	-	-
COC(=O)CCS(=O)(=O)c1nc(-c2ccccc2)cc(C(F)(F)F)n1	-	.	.	?
SMILES	AmpC inh no detg	VACV Venus inh	VACV mCherry inh	AmpC detergent
CCOC(=O)C1CCCN(C(=O)Cn2sc3nc(C)cc(C)c3c2=O)C1 (stereo unspecified)	14.1µM	-	-	44.7µM
COCCS(=O)(=O)N(Cc1ccccc1)[C@H](C(=O)OC)C(C)C	-	-	-	.
C/C(=N\NC(=O)c1cc2ccccc2cc1O)c1ccc(C)o1	7.9µM	-	-	-
Cn1c(SCC(=O)N2CCCc3ccccc32)nnc1-c1c[nH]c2ccccc12	-	-	.	-
O=S(=O)(c1ccc2c(c1)CCCC2)N1CCN(c2nc(-c3cccs3)nc3ccccc23)CC1	.	-	-	.
COC(=O)[C@]1(Cc2ccccc2)N[C@H](CN(C)C(=O)Nc2ccc(C(F)(F)F)cc2)[C@@H]2C(=O)N(Cc3ccccc3)C(=O)[C@@H]21	-	10µM	?	.
Brc1ccc[n+](CCc2ccccc2)c1	.	-	-	.
COc1ccc2nc(NC(=O)CSCc3c(C)noc3C)sc2c1	25µM	-	-	?

Screening results (PubChem)
